Tests used:
Type in all cases: functional
Plasmodium falciparum [1] = experiment: GSK_TCMDC: Inhibition of Plasmodium falciparum 3D7 in whole red blood cells, using parasite LDH activity as an index of growth. Test compounds present at 2uM
Plasmodium falciparum [2] = experiment: GSK_TCMDC: Inhibition of Plasmodium falciparum Dd2 in whole red blood cells, using parasite LDH activity as an index of growth. Test compounds present at 2uM
HepG2 = experiment: GSK_TCMDC: Percent inhibition of human HepG2 cell line. Test compounds present at 10uM.

Compound | Inhibition (Plasmodium falciparum [1]) [%] | Inhibition (Plasmodium falciparum [2]) [%] | Inhibition (HepG2) [%]
C=C(F)c1sc(CNCCCNc2nc3ccccc3[nH]2)c(C)c1Br | 100 | 23 | 15
COc1ccc2nc(C)cc(Nc3ccc(Oc4ccc5ccccc5c4)c(Cl)c3)c2c1 | 100 | 99 | 40
O=C(O)C(F)(F)F.c1ccc(CN2CCC(NCc3ccc(-c4cccc(CNC5CCCC5)c4)cc3)CC2)cc1 | 100 | 100 | 55
CC(C)(C)c1ccc2[nH]c(-c3ccc(/C=C/C(=O)NCc4ccc(Cl)c(Cl)c4)cc3)nc2c1 | 97 | 17 | 41
CN(c1ccc(NC(=O)c2ccc(F)cc2)cc1)C1CCN(Cc2cccc(F)c2)C1.O=C(O)C(F)(F)F (centres undefined) | 81 | 74 | 3
O=C(O)C(F)(F)F.OCC1CCN(Cc2ccc(-c3ccc(-c4nc5cc(F)ccc5[nH]4)s3)cc2)CC1 | 100 | 98 | 14
COc1ccc(NC(=O)[C@H](Cc2ccccc2)Nc2cc(C)nc(NCCc3ccccn3)n2)cc1.O=C(O)C(F)(F)F | 99 | 39 | 0
Br.Oc1ccc(CNCCCCCCNCCc2ccc(Cl)cc2)cc1O | 94 | 7 | 2
Cl.c1cc2[nH]c(CCCCc3nc4cc(C5=N[C@H]6CCCC[C@H]6N5)ccc4[nH]3)nc2cc1C1=N[C@H]2CCCC[C@H]2N1 | 90 | 88 | 5
CS(=O)(=O)c1ccc(OCCCN(Cc2ccccc2C(F)(F)F)c2ccc(C#N)c(C(F)(F)F)c2)cc1 | 94 | 76 | 4
COc1ccc2c(=NN=Cc3cccc(Cl)c3)cc(C)[nH]c2c1 | 100 | 99 | 3
COc1cc(F)c2ncc(Cl)c([C@H](O)CN3CCC(NCc4cc5c(cn4)OCCO5)CC3)c2c1.Cl | 100 | 49 | 10
COc1cc(-c2nc(C(C)(C)CN)[nH]c2-c2ccncc2)ccc1Br.Cl | 97 | 95 | 17
O=C(CCC1CCCC1)N(Cc1ccc(-c2ccc(CNCCc3ccccc3)cc2)cc1)C1CCCNC1.O=C(O)C(F)(F)F (centres undefined) | 90 | 71 | 99
OCCc1ccc(Nc2nccc(-c3nnc4ccccn34)n2)cc1 | 93 | 46 | 63
Cc1ccc(C(=O)c2oc3ccc4c(C)cc(=O)oc4c3c2C)cc1 | 86 | 48 | 0
O=C(O)C(F)(F)F.c1cc(CN2CCN(CCN3CCOCC3)CC2)cc(-c2ccc(-c3nc4ccccc4[nH]3)cc2)c1 | 100 | 100 | 23
Clc1ccccc1/C=C/c1cncnc1Nc1ccc2[nH]c(Cc3ccccc3)nc2c1 | 96 | 26 | 4
Cc1cc(N(C)C)nc(Nc2ccc(NC(=O)c3ccccc3F)cc2)n1 | 89 | 26 | 0
O=C(/C=C/c1ccc(Cl)c(Cl)c1)NCCCCCCN1CCN(C(=O)Nc2cc(F)cc(F)c2)CC1 | 86 | 0 | 23
NC(=O)c1cccc(C(=O)Nc2cccc(-c3ccc(-c4nc5cc(C(F)(F)F)ccc5[nH]4)cc3)c2)c1 | 100 | 78 | 83
CCCOc1ccc(C(=O)Nc2nonc2-c2ccc(OC)c(OC)c2)cc1 | 99 | 97 | 0
COc1ccc(NC(=O)[C@H](CC(C)C)Nc2cc(C)nc(Nc3ccccc3)n2)cc1.O=C(O)C(F)(F)F | 100 | 92 | 25
CN(C)CCCNCc1ccc(-c2ccc(CNCCc3ccccc3)cc2)cc1.O=C(O)C(F)(F)F | 100 | 87 | 61
CC(C)N(Cc1cnc(N)c(C#N)n1)c1ccc(Cl)c(Cl)c1 | 97 | 63 | 0
COc1ccc(CNc2nc(NCc3ccccc3)c3cc(OC)c(OC)cc3n2)cc1OC | 100 | 99 | 24
O=C(Nc1cccc(-c2ccc(-c3nc4ccccc4[nH]3)cc2)c1)c1ccncc1 | 100 | 58 | 30
Cc1cccc(C(=O)Nc2ccc(N3CCCN(Cc4cccc(O)c4)CC3)cc2)c1.O=C(O)C(F)(F)F | 92 | 44 | 2
